Screening results as filed in PubChem.
Hits are enriched below; roughly 3% of the tested compounds scored in any of these assays.
BH1578 lux ind – inducers of Vibrio cholerae quorum light production without autoinducers, primary screen, BH1578 luxS cqsA deficient, single point. V. cholerae BH1578 lux reporter, luminescence, 6 h. activation, % at 18.7 µM. 350,000 compounds, 0.16% hits; in the data active means activation mostly above about 9.7%, no sharp cut-off
Mtb BioA inh – M. tuberculosis BioA enzyme inhibitors, primary screen, biochemical, plate reader, single point, HTS | 7,8-diaminopelargonic acid synthase BioA (Mycobacterium tuberculosis) | purified M. tuberculosis BioA enzyme | inhibition, % at 9.99 µM | 360,000 compounds, 0.096% hits; in the data active means inhibition above about 40%
FBA Mtb inh – Mtb FBA enzyme inhibitors, primary screen, biochemical, fluorescence, strain H37Rv; 360,000 compounds, 2.3% hits; Fructose-bisphosphate aldolase (Mycobacterium tuberculosis (strain ATCC 25618 / H37Rv)), …; purified M. tuberculosis FBA, fluorescence read-out; inhibition, % at 1 µM; AID 588726, 2011; in the data active means inhibition above about 27%;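 further: 0% = vehicle and 100% = reference inhibitor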
Target sequence (P9WQA3 whole entry, looked up): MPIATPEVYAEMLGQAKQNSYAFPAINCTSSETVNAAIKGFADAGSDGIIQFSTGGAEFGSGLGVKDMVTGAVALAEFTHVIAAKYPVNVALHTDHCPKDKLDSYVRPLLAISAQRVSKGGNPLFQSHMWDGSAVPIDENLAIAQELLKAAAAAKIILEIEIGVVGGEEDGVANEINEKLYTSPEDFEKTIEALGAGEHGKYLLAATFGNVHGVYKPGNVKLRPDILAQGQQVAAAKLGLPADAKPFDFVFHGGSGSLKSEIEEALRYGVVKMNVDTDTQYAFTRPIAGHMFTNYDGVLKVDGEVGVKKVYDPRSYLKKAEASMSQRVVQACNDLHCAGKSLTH
GDH-TPI counter – GDH-TPI coupling enzyme inhibitors, primary screen, artefact control for M. tuberculosis FBA inhibitor project, biochemical, absorbance, full deck | 360,000 compounds, 1.2% hits | inhibition, % at 4.8 µM | AID 588335, 2011 | GDH-TPI coupled enzyme counterscreen, NADH absorbance; in the data active means inhibition above about 30%;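 further: 0% = DMSO wells and 100% = wells lacking the enzyme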
Active calls of the source: *; i = inactive; . = not tested or not shown; + = active, no number.

SMILES | BH1578 lux ind | Mtb BioA inh | FBA Mtb inh | GDH-TPI counter
Nc1ccc(-c2nc3cc([N+](=O)[O-])ccc3o2)cc1 | i | -2 | 0 | 42*
COC(=O)Cc1c(C)c2ccc(OCC(=O)NC3CCS(=O)(=O)C3)cc2oc1=O (configuration not stated) | i | 0 | 140* | 7
CCOC(=O)c1nn(-c2ccc(Cl)cc2)cc1O | i | -4 | 11 | 19
O=C1c2ccccc2NC(c2ccc(O)cc2)N1/N=C/c1ccc(O)cc1 (configuration not stated) | i | . | 3 | 32*
CC(=O)Nc1ccc(S(=O)(=O)Nc2nc3ccccc3nc2Nc2ccc(N)cc2)cc1 | -4 | -1 | 8 | 31*
CC1(C)CC(NC(=O)Nc2ccc([N+](=O)[O-])cc2)CC(C)(C)N1 | 0 | 0 | -1 | 32*
Cn1c(=O)c2[nH]c(NN=Cc3cccc(Br)c3)nc2n(C)c1=O | -6 | 0 | -3 | 37*
C[C@@H]1CN([C@@H](C)CO)C(=O)Cc2cc(NS(=O)(=O)c3ccc(Cl)cc3)ccc2O[C@H]1CN(C)S(=O)(=O)c1cn(C)cn1 | . | -1 | . | .
C/C=C/c1ccc2c(c1)O[C@@H](CN(C)C(=O)Nc1ccccc1)[C@@H](C)CN([C@@H](C)CO)S2(=O)=O | . | 25 | . | .
O=C(C[C@@H]1CC[C@@H]2[C@H](COC[C@@H](O)CN2Cc2cc(F)ccc2F)O1)N[C@@H]1CCN(Cc2ccccc2)C1 | . | -1 | . | .
O=C1CS/C(=C/C(=O)c2ccccc2)N1 | i | 0 | -3 | 44*
C[C@H](CO)N1C[C@H](C)[C@H](CN(C)C(=O)CCCN(C)C)OCCCC[C@H](C)Oc2ccc(NC(=O)NC3CCCCC3)cc2C1=O | . | 0 | . | .
Cc1ccc(S(=O)(=O)/N=C2/NC(=O)/C(=C/c3ccccc3)S2)cc1 | 0 | . | -1 | 34*
Cc1cc(/C=C(\C#N)C(=O)O)c(C)n1CCC(C)C | 0 | 0 | 3 | 23
O=c1oc2cc(O)ccc2c2ccccc12 | -3 | 1 | 8 | 28
COc1cc(/C=N\NC(=O)c2ccc(Cn3nc([N+](=O)[O-])c(Cl)c3C)o2)ccc1O | 0 | . | 5 | 40*
O=c1[nH]c2cc(Cl)ccc2c(O)c1-c1cccc(Oc2ccccc2)c1 | 0 | -1 | 20 | 18
O=C(N/N=C/c1cccn1-c1ccc([N+](=O)[O-])cc1)c1cccnc1 | -1 | 0 | -8 | 53*
COc1ccc(-c2nnc(SCC(=O)Nc3ccccc3)n2C)cc1 | 36* | -1 | 3 | 0
COc1ccc(C(=O)/C=C\N2CCOCC2)cc1 | 0 | . | -1 | 33*
CCCNC(=O)Nc1ccc2c(c1)C(=O)N(C)[C@@H]1CC[C@@H](CC(=O)NCC3CCCCC3)O[C@@H]1CO2 | . | 2 | . | .
C[C@@H]1CN([C@H](C)CO)S(=O)(=O)c2ccc(C3=CCCCC3)cc2O[C@H]1CN(C)Cc1ccccn1 | . | -1 | . | .
COC(=O)c1cc2c(ccc3ccccc32)oc1=O | i | 7 | + | 20
N#Cc1nc(Cc2ccccc2)oc1NCc1cccnc1 | i | 3 | 0 | 0
C/C(=N\Nc1nccnc1Cl)c1ccc(O)cc1 | 0 | -1 | -1 | 23
SMILES | BH1578 lux ind | Mtb BioA inh | FBA Mtb inh | GDH-TPI counter
Cc1ccc(-n2c(C)cc(C=C3C(=O)N(C)C(=O)N(C)C3=O)c2C)cc1 | 0 | . | 112* | 12
CCn1c(O)c(/C=N/NC(=O)c2ccncc2)c(=O)[nH]c1=S | 0 | . | 7 | 17
COC(=O)c1cc2c(C)nn(-c3ccccc3)c2s1 | i | -1 | 35* | -5
C[C@@H]1CN([C@@H](C)CO)C(=O)Cc2cc(NC(=O)Nc3ccc(C(F)(F)F)cc3)ccc2O[C@@H]1CN(C)S(C)(=O)=O | . | 3 | . | .
COc1ccc(C2c3ccc(O)cc3Oc3ncn4nc(-c5ccccn5)nc4c32)cc1 (configuration not stated) | i | 0 | 4 | 36*
CCc1cc(=O)oc2c(CNCc3ccccc3F)c(O)c(Cl)cc12 | 1 | -1 | + | 23
COc1ccc(C2Nc3ccccc3C(=O)N2c2ccc(C)cc2)cc1Cn1nc(C)c([N+](=O)[O-])c1C (configuration not stated) | -3 | 1 | 2 | 4
C/C(=N\NC(=O)c1ccc2c(c1)OCO2)c1ccc(NS(C)(=O)=O)cc1 | 0 | 0 | -4 | 36*
CCCCn1c(N)c(N(CC(C)C)C(=O)COC(=O)c2ccccc2NCCO)c(=O)[nH]c1=O | i | -1 | 125* | 3
O=C(CC1S/C(=N/N=C/c2c[nH]c3ccccc23)NC1=O)Nc1ccccc1 (configuration not stated) | i | . | -4 | 47*
O=C(NCCN1CCOCC1)c1ccc2c(c1)N(Cc1ccccc1)CCS2 | 1 | 1 | 118* | 9
COc1ccc(/C=C2\Oc3cc(OCC(=O)N4CCC[C@H]4C(=O)O)ccc3C2=O)c(OC)c1OC | 0 | -1 | -2 | 38*
CCCc1cc(=O)n2[nH]c(SCc3ccc(Cl)cc3)nc2n1 | -1 | -1 | 4 | 4
O=C(O)c1ccc(C=NNC(=O)c2ccccc2NS(=O)(=O)c2cccs2)cc1 | 0 | 0 | -1 | 18
CCOc1ccc(C2=Nn3c(nnc3-c3ccco3)SC2)cc1 | 1 | -1 | -1 | 18
NC(=O)COc1c(-c2ccco2)oc2ccccc2c1=O | 0 | . | 21 | 26
CCN1C(=O)/C(=C/N(C)C)c2ccccc21 | i | 0 | -1 | 37*
COc1cc(/C=N/NC(=O)C(Cc2c[nH]c3ccccc23)NC(=O)OCC(C)C)cc([N+](=O)[O-])c1O (configuration not stated) | 0 | . | -7 | 33*
CC(=O)Nc1ccc(N2CCCC(C)C2)c([N+](=O)[O-])c1 (configuration not stated) | -1 | . | 2 | 4
O=C(Nc1ccc2nc(-c3cccs3)[nH]c2c1)c1ccco1 | i | 15 | 9 | 36*
COc1ccc(-c2nc3ccc(C)cn3c2Cc2ccccc2)cc1OC | . | 22 | 90* | .
C[C@H](O)C#Cc1cnc2c(c1)C(=O)N([C@@H](C)CO)C[C@H](C)[C@@H](CN(C)C(=O)CC1CC1)O2 | . | -2 | . | .
C[C@@H]1CCCCO[C@H](CN(C)C)[C@@H](C)CN([C@@H](C)CO)C(=O)c2cc(NC(=O)Nc3ccc4c(c3)OCO4)ccc2O1 | . | 1 | . | .
CO[C@@H]1CN(C)C(=O)c2ccc(NC(=O)c3ccno3)cc2OC[C@H](C)N(C(=O)C2CCC2)C[C@@H]1C | . | -5 | . | .
CCCCn1c(NC(=O)c2ccccc2Cl)c(C#N)c2nc3ccccc3nc21 | i | 10 | 26 | 4
O=C(Nc1ccc2c(c1)nc1n2CCN(Cc2ccccc2)C1)c1cccs1 | i | 7 | 2 | 12
